Assay results: PubChem BioAssay AID1671190 (National Center for Advancing Translational Sciences (NCATS), 2021)
Values joined by “and” are separate entries in the source; they are usually repeats but may differ in a detail not shown here. Equal values may be shown once. Out of some 580,000 compounds screened, about 6,100 (1.1%) were called active. Inconclusive results (about 15%) are left out. For the sample, actives were picked, then their nearest neighbours and some compounds at random. Unmarked numbers belong to inactive results. Calls follow the shape of the dose curve; as a rule, active = well fitted inhibition curve with a large enough effect; inconclusive = small, poorly fitted or top-dose-only effect, or another doubt; inactive = no such curve, though single readings can be large or run the other way.

molecular target: Polyunsaturated fatty acid lipoxygenase ALOX12 (Homo sapiens) (UniProt P18054); assay: Primary qHTS assay for inhibitors of human arachidonate 12S-lipoxygenase (ALOX12): Round 2; settings: purified 12hLO, xylenol orange hydroperoxide absorbance; series mostly up to 108 µM; activity change, negative = inhibition: at the top concentration
Method in brief: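 Hydroperoxide product was detected by ferrous iron/xylenol orange as the 573 to 405 nm absorbance ratio. Arachidonic acid at 40 uM (final) was turned over for 30 min at room temperature by 150 nM human 12hLO, pH 7.0 Hepes buffer, after 15 min compound preincubation.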
% is scaled to controls: 0 for no effect and ±100 for the full control effect; potency is read from the fitted curve at half-maximal effect.

Chain of Polyunsaturated fatty acid lipoxygenase ALOX12 (Homo sapiens) (P18054 whole entry, looked up): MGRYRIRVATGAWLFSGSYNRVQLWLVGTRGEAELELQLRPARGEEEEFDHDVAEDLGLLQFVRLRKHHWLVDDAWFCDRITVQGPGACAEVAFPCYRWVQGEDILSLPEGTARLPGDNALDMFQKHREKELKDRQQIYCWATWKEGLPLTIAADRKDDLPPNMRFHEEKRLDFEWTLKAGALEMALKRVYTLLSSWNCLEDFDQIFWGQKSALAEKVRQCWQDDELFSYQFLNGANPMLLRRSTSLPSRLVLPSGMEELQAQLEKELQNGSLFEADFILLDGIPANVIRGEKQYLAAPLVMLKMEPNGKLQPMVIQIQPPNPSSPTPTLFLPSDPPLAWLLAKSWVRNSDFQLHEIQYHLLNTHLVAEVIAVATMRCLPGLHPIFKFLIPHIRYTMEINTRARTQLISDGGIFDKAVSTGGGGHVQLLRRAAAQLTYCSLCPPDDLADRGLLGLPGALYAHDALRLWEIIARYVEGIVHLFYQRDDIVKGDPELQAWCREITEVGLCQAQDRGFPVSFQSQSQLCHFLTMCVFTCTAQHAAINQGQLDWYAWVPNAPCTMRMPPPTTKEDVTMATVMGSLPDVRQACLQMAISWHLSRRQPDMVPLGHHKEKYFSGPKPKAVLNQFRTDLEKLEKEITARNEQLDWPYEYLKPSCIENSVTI

Point of comparison: `COCCn1c(=O)c2c(nc(-n3nc(C)cc3C)n2Cc2ccccc2)n(C)c1=O`, “activity change, negative = inhibition” value -1.9%. Against it:
- CCCCCCc1cc2c3c(c(=O)oc2cc1OCC(=O)C(C)(C)C)CCCC3 — higher, 22.2%
- Fc1ccc(NCC23CC4CC(CC(C4)C2)C3)cc1 — higher, 2.88%
- COC(=O)c1ccc(C(=O)OC(C)C(=O)C23CC4CC(CC(C4)C2)C3)cc1 (configuration not stated) — higher, 8.3%
- Cc1c(C(=O)N2CCOC(C)C2)cnn1-c1ccc(F)cc1 (configuration not stated) — higher, 12.1%
- CCNc1ncc(CN2CCN(c3cccc(C(F)(F)F)c3)CC2)cn1 — higher, 51.7%
- CN(C)C(=O)C(NCCc1c[nH]c2ccccc12)c1ccccc1 (configuration not stated) — higher, 0.261%
- Cc1ccc(-c2csc(N(Cc3ccco3)C(=O)c3cccs3)n2)cc1 — lower, -3.04%
- CCc1ccc(Nc2ncc3c(n2)CC(c2ccco2)CC3=O)cc1 (configuration not stated) — lower, -1.98%
- CC(C)(C)c1ccc(C(=O)NNC(=O)C2CC2)cc1 — lower, -4.22%
- Fc1ccccc1COc1ccc(-c2nnco2)cc1 — higher, 0.307%
- Cc1ccc(C)c(NC(=O)N2CCCC2c2ccco2)c1 (configuration not stated) — higher, 1.15%
- Cc1ccccc1OCCN(C)Cc1cc(=O)oc2cc(O)ccc12 — lower, -23.4%
- CCCc1cc(=O)[nH]c(SCc2ccc(C#N)cc2)n1 — higher, 0%
- Cc1ccc(CSc2nsc(C)c2C#N)cc1 — higher, 0%
- CCN1C(=O)[C@@H]2[C@@H](c3ccc(-c4ccc(OC)cc4)c(OC)c3)N3CCC[C@@]3(C(=O)OC)[C@@H]2C1=O — lower, -21.7%
- CCCCCCSc1ccc([C@@H]2[C@H]3C(=O)N(CC)C(=O)[C@H]3[C@]3(C(=O)OC)CCCCN23)cc1 — higher, 44.9%
- O=C(O)c1ccc2nc[nH]c2c1 — higher, 0.982%
- O=C(COc1ccc2c(c1)CCC2)N(Cc1nc2ccccc2c(=O)[nH]1)CC1CCCO1 (configuration not stated) — higher, 11.7%
- O=C(CN1CCN(S(=O)(=O)c2cccc(Cl)c2)CC1)N1CCCCC1 — higher, 0%
- O=S(=O)(c1cc(Cl)ccc1Cl)N1CCN(Cc2ccco2)CC1 — lower, -3.3%
- Cc1[nH]c2ccccc2c1C(=O)C(=O)NC(C)CCc1ccccc1 (configuration not stated) — lower, -38.1%
- Cc1ccc2cc(C)c(Nc3cccc(C)c3C)nc2c1 — higher, 0.82%
- O=C(Nc1cccc(Br)c1)c1csc2c1CCCC2 — lower, -49.6%
- O=C(c1ccco1)N1CCN(Cc2cccc(C(F)(F)F)c2)CC1 — higher, 19.9%
- CCCOc1ccc(-c2nc(C#N)c(N3CCN(C(=O)c4ccco4)CC3)o2)cc1 — lower, -45.2%
- O=C(c1cc(-c2cccs2)on1)N1CCCC1c1ccccc1F (configuration not stated) — lower, -2.89%
- CSc1ccc(C(=O)N2CCC(n3nccc3NC(=O)CC(C)C)CC2)cc1 — higher, 0.71%
- O=C(COc1ccc(F)cc1Cl)Nc1ncn[nH]1 — higher, 77.9%
- Cc1noc(C)c1CS(=O)(=O)c1cc(Cl)ccc1Cl — higher, 7.07%
- COc1ccccc1-c1nnc(SCC(N)=O)o1 — lower, -10.9%
- COc1ccc(CN(C(=O)CSc2nnc(-c3ccc(OC)c(OC)c3)o2)c2ccc(F)cc2)cc1 — lower, -16%
- CCCNC(=O)NNC(=O)c1cn(C)c2ccccc12 — lower, -3.21%
- Cn1c(COc2ccc(Cl)cc2)nnc1SCC(O)COc1ccc(C(C)(C)C)cc1 (configuration not stated) — lower, -24.4%
- CCc1ccc(CN(C)C(=O)Cn2cnc3c2c(=O)n(C)c(=O)n3C)cc1 — lower, -21.2%
- CC(C)c1noc(-c2cn(C3CCN(C(=O)COc4ccc(F)cc4)CC3)nn2)n1 — higher, 26.4%
- CCc1ccc(N2CC(O)=C(c3nc4ccccc4c(=O)[nH]3)C2=N)cc1 — lower, -5.65%
- Cc1nc2cnc(N3CCNCC3)nc2n(CCc2ccccc2)c1=O — higher, 0%
- COc1cccc(-c2cn3c(n2)NCCC3)c1 — higher, 37.1%
- O=C(Nc1cnc(-c2cccc(Cl)c2)nc1)c1ccc(F)cc1 — higher, 33.3%
- COc1cccc2cc(S(=O)(=O)c3ccc(Cl)c(Cl)c3)c(=O)oc12 — higher, 30.9%
- CCOc1ccc(C(=O)N2CCC(c3n[nH]c(=O)n3-c3ccccc3)CC2)cc1OCC — higher, 25.8%
- Cc1ccc(-n2c(C3CCN(C(=O)c4ccoc4)CC3)n[nH]c2=O)cc1 — higher, 54.3%
- CC(C)(CNC(=O)c1ccccc1)CNC(=O)c1ccccc1 — higher, 3.22%
- O=C1CSc2ccc(C(=O)Nc3cccc(COC(=O)c4ccc5c(c4)NC(=O)CS5)c3)cc2N1 — higher, 30.1%
- O=C(NCCNC(=O)C1CC1)c1c[nH]c2ccccc12 — higher, 1%
- Nc1nc(COC(=O)c2ccc(OC(F)F)cc2)nc2ccccc12 — higher, 32.2%
- Cc1occc(=O)c1OCc1noc(C(=O)NCc2ccc(Cl)cc2)n1 — higher, 30.8%
- O=C1Cc2cc(-c3csc(Nc4ccc(F)cc4)n3)ccc2N1 — lower, -8.91%
- Cc1ccc(-c2csc(Nc3ccccc3)n2)c(C)c1 — lower, -61.9%
- CC(=O)c1ccc(NC(=O)C(C)Sc2nnc(-c3ccco3)n2-c2ccccc2)cc1 (configuration not stated) — higher, 7.66%
- Cc1ccccc1-n1cnnc1SCC(=O)NC(C)c1cccc2ccccc12 (configuration not stated) — higher, 8.99%
- COc1ccc(C2C(C#N)=C(N)N(c3ncn[nH]3)C3=C2C(=O)CCC3)cc1 (configuration not stated) — higher, 7.37%
- CCCN1C2=C(C(=O)CCC2)C(c2ccc(O)c(Br)c2)C2=C1CCCC2=O — higher, 0.376%
- CCCCCCCC1CCC(c2ccc(-c3ccc(CCCC)cn3)cc2)CC1 (configuration not stated) — higher, 8.25%
- COc1ccc(NC(=O)CN(C)C(=O)c2nc(-c3ccccc3)oc2C)cc1 — lower, -28.5%
- COc1cc(C2/C(=C(\O)c3ccc4c(c3)CC(C)O4)C(=O)C(=O)N2Cc2ccco2)ccc1O (configuration not stated) — lower, -13.7%
- COCCN1C(=O)C(=O)/C(=C(/O)c2ccc(S(=O)(=O)N3CCOCC3)cc2)C1c1ccc(OC)c(OC)c1 (configuration not stated) — lower, -19.4%
- CCCOc1ccc(/C(O)=C2/C(=O)C(=O)N(CCN(C)C)C2c2ccc(OC)c(OC)c2)cc1 (configuration not stated) — higher, 0%
- COc1ccc(C2/C(=C(/O)c3ccc(OC(C)C)cc3)C(=O)C(=O)N2CCCN2CCOCC2)cc1 (configuration not stated) — lower, -14.3%
- CCOc1cc(C2/C(=C(/O)c3ccc(S(=O)(=O)N4CCCCC4)cc3)C(=O)C(=O)N2CCOC)ccc1O (configuration not stated) — lower, -11.4%
- COc1cccc(C2/C(=C(/O)c3ccc(F)cc3)C(=O)C(=O)N2CCN(C)C)c1 (configuration not stated) — higher, 22.4%
- Cc1ccc(C)c(OCc2ccc(-c3nc(C#N)c(NC(C)C)o3)o2)c1 — lower, -14.7%
- CCCCCCC(C)NC(=O)COC(=O)c1n[nH]c(=O)c2ccccc12 (configuration not stated) — lower, -13.7%
- NCC(=O)N1CCCC2(Cc3ccccc3CN2C(=O)c2cccc(Cl)c2)C1 (configuration not stated) — higher, 42.1%
- Cc1cc2ccccc2n1CC(=O)NCc1ccc(C(N)=O)cc1 — higher, 19.6%
- Cc1cccc(NC(=O)c2ccccc2NC(=O)CN2CCN(S(=O)(=O)c3cccs3)CC2)c1 — higher, 3.21%
- COc1ccc(S(=O)(=O)N2CCC(C(=O)Nc3cccc(C)c3)CC2)c2cccnc12 — higher, 26.8%
- COC(=O)[C@H](Cc1ccc(OC)cc1)NC(=O)[C@H]1CN(C(=O)c2ccc(N(C)C)cc2)CCN1S(=O)(=O)c1ccccc1 — higher, 6.47%
- CCCN(C)C(=O)CCC[C@H]1NC[C@@H]2C[C@H]1CN(Cc1ccccc1)C2 — higher, -0.277%
- NC1=C([N+](=O)[O-])C(c2ccccc2)C2=C(CCCC2=O)O1 (configuration not stated) — higher, 10.4%
- CC1(C)CC(=O)C2=C(C1)OC(N)=C(C#N)C2c1cccnc1 (configuration not stated) — lower, -14.4%

With `O=C(OC12CC3CC(CC(C3)C1)C2)c1ccc(NCc2cc(O)ccc2O)cc1` the Potency was 31.6 µM (active).
With `CN(c1ccccc1)c1cc(=O)c2ccnc(Nc3cccc([S+](C)(=O)[O-])c3)c2o1` the Potency was 56.2 µM (active).
For `Cc1ccc(-c2csc(-c3cc4c([nH]c3=O)CC(c3ccco3)CC4=O)n2)cc1` (configuration not stated), the Potency was 2.24 µM (active).
In the case of `Cc1ccc(CSc2nc(-c3ccccc3)c(C#N)c(=O)[nH]2)cc1`, the Potency is reported as 39.8 µM (active).
In the case of `CCCCCCSc1ccc([C@@H]2[C@@H]3C(=O)N(CC)C(=O)[C@@H]3[C@]3(C(=O)OC)CCCCN23)cc1OC`, the Potency is reported as 17.8 µM (active).
For `N#Cc1cccnc1-c1cccc(C(=O)O)c1`, the Potency was 56.2 µM (active).
With `O=C(CN1CCN(S(=O)(=O)c2cc(Cl)ccc2Cl)CC1)c1ccc(O)c(O)c1` the Potency was 1.41 µM (active).
With `Cc1ccc(-c2csc(C(C#N)=C(O)CN3CCN(C(=O)c4ccco4)CC3)n2)cc1` the Potency was 44.7 µM (active).
`COc1ccc(-c2nnc(SC(=O)N3c4ccccc4Sc4ccccc43)o2)cc1` was tested, and the Potency was 8.91 µM (active).
In the case of `CNC(=O)[C@@H](Cc1ccccc1)N1CCC[C@H]1C(=O)N1CCC1`, the Potency is reported as 22.4 µM (active).
With `CCc1ccc(-n2ccc3nc(N4CCc5ccccc5C4)ncc3c2=O)cc1` the Potency was 39.8 µM (active).
For `Cc1ccc(C(=O)N2CCC(c3n[nH]c(=O)n3-c3ccccc3)CC2)cc1F`, the Potency was 28.2 µM (active).
`O=C(O)c1ccc(Nc2nc(-c3ccc4ccccc4c3)cs2)cc1O` was tested, and the Potency was 31.6 µM (active).
In the case of `COc1ccc(C2C3=C(CCCC3=O)N(CC(=O)O)C3=C2C(=O)CCC3)cc1`, the Potency is reported as 10 µM (active).
`COCCN1C(=O)C(=O)/C(=C(/O)c2ccc(S(=O)(=O)N3CCCCC3)cc2)C1c1ccc(OC)c(OC)c1` (configuration not stated) was tested, and the Potency was 14.1 µM (active).
`COc1ccc(/C(O)=C2\C(=O)C(=O)N(Cc3ccco3)C2c2ccc(OC)cc2OC)cc1` (configuration not stated) was tested, and the Potency was 14.1 µM (active).
With `COc1ccc(/C(O)=C2/C(=O)C(=O)N(CC3CCCO3)C2c2ccc(OC)c(OC)c2)cc1` (configuration not stated) the Potency was 17.8 µM (active).
`N#CC1=C(N)OC2=C(C(=O)CCC2)C1c1ccc(-c2ccc(Cl)cc2Cl)o1` (configuration not stated) was tested, and the Potency was 28.2 µM (active).

Point of comparison: `CN(c1ccccc1)c1cc(=O)c2ccnc(-c3ccc(CO)cc3)c2o1`, “activity change, negative = inhibition” value -12.8% [at 176 µM]. Against it:
- CN(c1ccccc1)c1cc(=O)c2ccnc(NC3CCOCC3)c2o1 — higher, 9.42% [at 176 µM]
- COc1cccc(CN2C[C@@H](F)[C@@H](OCc3nc4ccccc4n3C)C2)n1 — higher, 100% [at 176 µM]
- CCNC(=O)[C@@H]1CCCN1[C@@H](C(=O)NC)c1ccccc1OC — higher, 31.9% [at 176 µM]
- CNC(=O)C(C)(C)N1CCC[C@H]1C(=O)N(C)Cc1ccccc1 — higher, -3.65% [at 176 µM]

In the case of `O=C(O)c1cccc(-c2ccccn2)c1`, the activity change, negative = inhibition is reported as 6.18% [at 12.5 µM] and -0.515% [at 12.5 µM].

`O=C(Nc1ccccc1F)N1CC2CCC(C1)N2Cc1ccc(-c2cccnc2)cc1` showed an activity change, negative = inhibition of 0.675% [at 6.33 µM].
